Measured values from PubChem BioAssay AID434982 (The Scripps Research Institute Molecular Screening Center, 2010).
About 60 (0.4%) of roughly 15,000 compounds were called active. Many of the other results were omitted from the sample, so actives are more common in it than they were. Values without a mark were called inactive. Cut-off read from the data, not from the text of the source: active = activation above about 2.2%; inactive = the rest.

test: activates NOTCH signaling in reporter cells (AID 434982); conditions: NOTCH signaling luciferase reporter cells, luminescence; at 2.5 µM; stronger effect = higher value

Row | Structure (SMILES) | activation
1 | Cc1ccc(Oc2c(C)nc(-c3ccccc3)nc2OC(=O)N(C)C)cc1 | 0.1%
2 | O=C1/C(=C\c2ccc3c(c2)OCO3)N2CCC1CC2 | 3.83% (active)
3 | N#CCN1CCN(c2cccc(Cl)c2)CC1 | 0.33%
4 | CNC(=O)O/N=C(\N)Cc1csc2ccc(Cl)cc12 | 0.88%
5 | CN(C)CC1CCCCC1=O (stereo not given) | 0.24%
